Results from PubChem BioAssay (NCI).
Several values for one entry are separate records, joined by “and”; a condition that tells them apart may be missing. Equal entries are not always repeated. The panel holds about 83,000 compounds, 20% with a hit somewhere; the sample as a whole holds those more often.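 A percent growth of 40 corresponds to 60% growth inhibition; 0 means no net growth; -100 means all cells died. Active threshold: below 10.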 Activity calls are given as the source filed them.

Columns and labels:
Assay in all cases: NCI-60 one-dose screen, 48 h (100 = growth as untreated, 0 = no growth, -100 = all killed)
[1] = tested on: EKVX NSCLC; details: 10 µM
[2] = tested on: SN12C renal; details: 10 µM
[3] = tested on: UO-31 renal; details: 10 µM
[4] = tested on: TK-10 renal
[5] = tested on: ACHN renal; details: 10 µM
[6] = tested on: CAKI-1 renal; details: 10 µM
[7] = tested on: A498 renal; details: 10 µM
[8] = tested on: CCRF-CEM leukemia; details: 10 µM
[9] = tested on: MOLT-4 leukemia; details: 10 µM unless noted
[10] = tested on: RPMI-8226 leukemia; details: 10 µM
[11] = tested on: OVCAR-8 ovarian; details: 10 µM
[12] = tested on: OVCAR-5 ovarian; details: 10 µM
[13] = tested on: OVCAR-4 ovarian; details: 10 µM
[14] = tested on: SK-OV-3 ovarian; details: 10 µM
[15] = tested on: IGROV1 ovarian; details: 10 µM
[16] = tested on: OVCAR-3 ovarian; details: 10 µM
[17] = tested on: HS 578T breast; details: 10 µM
[18] = tested on: NCI/ADR-RES ovarian; details: 10 µM
[19] = tested on: T-47D breast; details: 10 µM
[20] = tested on: SR leukemia; details: 10 µM

Measured: growth

Cc1cc(N=C2C=CC(=[N+](C)C)C=C2)c(N)cc1N
inactive: [1] 85.4% | [2] 88.7% | [3] 71.5% | [4]; 10 µM 106% | [5] 91% | [6] 92.8% | [7] 75.7% | [8] 89.3% | [9] 91.3% | [10] 65.7% | [11] 92.8% | [12] 95.6% | [13] 82.3% | [14] 105% | [15] 109% | [16] 16.5% | [17] 94.5% | [18] 80.4%

C=C1N(C)c2ccc(Cl)cc2C1(C)C
inactive: [1] 25.2% | [2] 54.8% | [3] 78.5% | [4]; 10 µM 83.8% | [5] 94.9% | [7] 84.1% | [8] 42.2% | [9] 35.8% | [11] 67.9% | [12] 82.9% | [13] 60.7% | [14] 82% | [16] 42.9% | [17] 49.8% | [18] 95.8% | [19] 33.7%
active: [10] -13.2%

ClCCn1c(CCl)nc2ccc(Cl)cc21
active: [2] -47% | [3] -82.6% | [4]; 10 µM -30.6% | [5] -68.8% | [6] -28.5% | [7] 1.48% | [8] -46.8% | [9] -52.7% | [20] -32.4% | [10] -22.2% | [11] -33% | [12] -22.9% | [13] -18.9% | [15] -62.5% | [16] -89.6% | [17] -10.9% | [18] 2.35%

O=[N+]([O-])c1cc(S(=O)(=O)Nc2ccccc2)ccc1Cl
inactive: [1] 86.1% | [2] 95.7% | [3] 76.7% | [4]; 10 µM 99.1% | [5] 94.2% | [6] 77.3% | [7] 96.8% | [8] 85.9% | [9] 89% | [10] 88.4% | [11] 91.5% | [12] 101% | [13] 97% | [14] 96.3% | [15] 96.1% | [16] 106% | [17] 101% | [18] 99.6%

CC1CCC2(C(=O)O)CCC3(C)C(=CCC4C5(C)CC(O)C(O)C(C)(CO)C5C(O)CC43C)C2C1C (stereo unspecified)
inactive: [1] 113% | [2] 96.1% | [3] 92.8% | [4]; 10 µM 108% | [5] 116% | [6] 118% | [8] 88.5% | [9] 113% | [20] 105% | [10] 128% | [12] 188% | [13] 114% | [14] 103% | [15] 92.8% | [16] 118% | [18] 99.4%

CN(C)CCNc1cccc2sc3ccc(O)cc3c(=O)c12
active: [6] 5.13%
inactive: [2] 40.4% | [3] 20% | [4]; 10 µM 58% | [5] 14.9% | [7] 92.5% | [9] 14.3% | [10] 73.4% | [11] 36% | [12] 78.8% | [13] 52.8% | [14] 51.1% | [15] 50.1% | [16] 41.8% | [17] 69.4% | [18] 45%

N#CC(=S)Nc1cccc(Cl)c1
active: [4]; 100 µM 5.57% and -9.55%

CO[C@@]12[C@H](COC(N)=O)C3=C(C(=O)C(C)=C(N)C3=O)N1C[C@@H]1N[C@@H]12
active: [4]; 25 µM -32.7% and -74.4%

S=C1SCN(CCc2ccccc2)CN1CCc1ccccc1
inactive: [1] 109% | [2] 101% | [3] 70.6% | [4]; 10 µM 82.1% | [5] 110% | [6] 90.5% | [8] 57.3% | [9] 76.8% | [20] 61.2% | [10] 55.8% | [11] 100% | [12] 112% | [15] 105% | [16] 116% | [17] 105% | [18] 102%

COc1cc2c(cc1C[N+](C)(C)CSc1ccccc1)-c1ccccc1CC2
active: [4]; 100 µM -93.9% and -97.7%

COc1ccc(N)c2c1C(=O)c1ccccc1C2=O
inactive: [1] 106% | [2] 93.9% | [3] 68.5% | [4]; 10 µM 102% | [5] 96.9% | [6] 74% | [7] 93.4% | [8] 89.9% | [9] 67% | [10] 88.9% | [11] 95.7% | [12] 103% | [13] 109% | [14] 89.4% | [15] 88.7% | [16] 115% | [17] 107% | [18] 110%

CCC(=O)Oc1ccc(/C=N/NC(N)=S)nc1
inactive: [1] 86.3% | [2] 32.5% | [3] 29.7% | [4]; 10 µM 86.3% | [7] 52% | [9] 10.8% | [10] 50.3% | [11] 23.5% | [12] 108% | [13] 56.2% | [14] 78% | [15] 45% | [16] 57.3% | [17] 117% | [18] 25.1%
active: [5] 8.62% | [6] -2.02% | [8] -0.545%

CN(CC(=O)O)c1ccc(/C=C/c2ccnc3ccccc23)cc1
inactive: [1] 69.6% | [2] 85.2% | [3] 61.7% | [4]; 10 µM 98.7% | [5] 89.1% | [6] 92.9% | [7] 97.1% | [8] 66.8% | [9] 34.4% | [10] 70.4% | [11] 80% | [12] 123% | [13] 86.2% | [14] 91.3% | [15] 77.4% | [16] 90.4% | [17] 84.6% | [18] 89.3%

COc1ccc2c(c1)[nH]c1c(/C=C/c3ccccc3)nccc12
inactive: [1] 62.2% | [2] 78.7% | [3] 25.7% | [4]; 10 µM 81.2% | [5] 61.1% | [6] 58.4% | [7] 71.2% | [8] 65% | [9] 48% | [20] 29.3% | [10] 25.2% | [12] 74.2% | [13] 21.4% | [14] 65.1% | [16] 73.4% | [17] 70.4% | [18] 53.4%
active: [15] -15.7%

C=C(C)[C@@H]1CCc2c(O)c(O)c(=O)cc(C)c2C1
active: [4]; 100 µM -17% and -96.5%

Clc1c(Cl)c(Cl)c2c(nnn2C2CCCO2)c1Cl (stereo unspecified)
active: [4]; 100 µM -9.89% and -74.8%

O=C(CCc1ccccc1)ON1C(=S)C(c2ccccc2)(c2ccccc2)N=C1Sc1ccccc1
28.6% (inactive) and 7.58% (active): [4]; 100 µM

Cc1cc(O)c2c(c1O)C(=O)C13C(=C2O)C(=O)C2C(O)C1C1C(O)C3C(=O)C3=C(O)c4c(O)cc(C)c(O)c4C(=O)C321 (stereo unspecified)
active: [6] -33.6% | [8] 4.16% | [9] 8.98% | [10] -4.03% | [12] -50.6% | [14] -13.1% | [16] -39.1% | [17] -55.2% | [18] -17%
inactive: [1] 44.3% | [2] 12.7% | [3] 22.6% | [4]; 10 µM 22.3% | [5] 11.4% | [20] 12.6% | [13] 27.8% | [15] 10.3%

COc1cc(N)ccc1Nc1c2ccccc2nc2ccccc12
inactive: [2] 81% | [3] 50.6% | [4]; 10 µM 88.3% | [5] 88.6% | [6] 70.5% | [7] 87.3% | [20] 10.1% | [11] 66.1% | [12] 110% | [14] 93.9% | [15] 60.8% | [16] 80.6% | [17] 102% | [18] 92.7%
active: [9] 2.72% | [13] 5.09%

Cc1cc(Cl)ccc1NC(=O)/C(Cl)=C1/Sc2ccccc2NC1=O
inactive: [1] 70.4% | [2] 106% | [3] 76.4% | [4]; 10 µM 146% | [5] 85.4% | [6] 60.8% | [7] 131% | [8] 76.5% | [9] 83.5% | [20] 100% | [10] 69.4% | [12] 93.5% | [13] 89.8% | [14] 103% | [15] 68.7% | [16] 95.4% | [17] 122% | [18] 87.6% | [19] 50.3%

COc1ccc2oc(-c3ccc(Cl)cc3)c(N3CCN(C)CC3)c2c1
active: [3] -5.46% | [4]; 10 µM -1.47% | [5] 4.13% | [6] -11.6% | [8] -12.6% | [10] -10.3% | [12] 2.8% | [15] -87.5% | [16] 1.93% | [18] -10.9%
inactive: [1] 50.7% | [2] 37.2% | [7] 52.4% | [9] 12.5% | [11] 31.8% | [13] 78.2% | [14] 55.1% | [17] 28.3%
